Experimental data taken from PubChem BioAssay AID485364 (National Center for Advancing Translational Sciences (NCATS), 2010).
In all, about 360,000 compounds went through this assay and about 11,000 (3.1%) were called active. Where a call stands in place of a potency, no number is given. About 4% were inconclusive and are not listed. Calls come from the whole dose curve; as a rule, active = well fitted inhibition curve with a large enough effect; inconclusive = small, poorly fitted or top-dose-only effect; inactive = no such curve, though single readings can be large or run the other way. Many of the other results were omitted from the sample, so actives are more common in it than they were.

molecular target: Schistosoma mansoni thioredoxin glutathione reductase (TGR) (UniProt Q962Y6); test: qHTS Assay for the Inhibitors of Schistosoma Mansoni Peroxiredoxins; conditions: purified TGR, DTNB reduction, TNB absorbance 405 nm; series mostly up to 114 µM; note: nearly all actives have a fitted effect of over 60% in size
In short: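 First, TGR (20 nM dispensed) and NADPH were mixed with compound. Second, a 15 min room-temperature incubation followed. Third, further NADPH and then DTNB were added to start the reaction. Finally, TNB absorbance was monitored kinetically.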
Potency is the fitted concentration of half-maximal effect.

| Structure (SMILES) | Potency |
| --- | --- |
| CC(=O)N1CCN(C(=O)c2cc(-c3ccc(C)o3)nc3ccccc23)CC1 | inactive |
| O=C(O)c1ccc(S(=O)(=O)N2CCC(Cc3ccccc3)CC2)cc1 | inactive |
| Cc1cc(C)nc(N(C#N)CC(=O)Nc2ccccc2)n1 | inactive |
| Cc1ccc(C2CCN(C(=O)c3cnn(-c4ccccc4Cl)c3C3CCN(C(=O)OC(C)(C)C)CC3)C2)cc1 (stereo not given) | inactive |
| NS(=O)(=O)c1cccc(NC(=O)COC(=O)/C=C/c2ccco2)c1 | 6.31 µM (active) |
| CCO[C@@H]1OC(C(N)=O)=C[C@H](c2ccc(Br)cc2)[C@H]1CCCO | inactive |
| Cc1ccc2oc(=O)c3cnn(CC(=O)NCc4ccccc4Cl)c3c2c1 | inactive |
| COc1ccccc1OCC(=O)Nc1ccccc1C(=O)NC1CC1 | inactive |
| CCS(=O)(=O)Nc1ccc(C2=NN(C(C)=O)C(c3cccs3)C2)cc1 (stereo not given) | inactive |
| CC(C)N(C(=O)CN1CCN(S(=O)(=O)c2ccc(Br)s2)CC1)C(C)C | inactive |
| Cc1ccc(S(=O)(=O)NCCSc2ccccc2)cc1[N+](=O)[O-] | inactive |
| c1ccc(C2=Nc3cccc4cccc(c34)N2)cc1 | 35.5 µM (active) |
| O=C(CCN1CCCCC1)N=Nc1c(O)[nH]c2ccccc12 | 11.2 µM (active) |
| O=C(CSc1nnc(-c2ccc(NS(=O)(=O)c3ccccc3)cc2)o1)NCC1CCCO1 (stereo not given) | inactive |
| COc1ccc(C(C)=O)cc1CSc1nc2nc(C)cc(C)n2n1 | 39.8 µM (active) |
| COC(=O)c1c(C)[nH]c(C(=O)/C=C/c2ccc(Cl)cc2)c1C | inactive |
| Cc1ccc2[nH]c3c(=O)n(CC(=O)NC(C)C)ncc3c2c1 | inactive |
| S=C(NCCc1ccccc1)NCC1CCCO1 (stereo not given) | inactive |
| Oc1ccc(CNc2ccccc2O)cc1 | 20 µM (active) |
| Cn1c(=O)c2c(SCC(=O)NCC3CCCO3)nc(-c3ccccc3F)nc2n(C)c1=O (stereo not given) | inactive |

| Structure (SMILES) | Potency |
| --- | --- |
| O=C(CCCOc1ccccc1)NCc1ccco1 | inactive |
| CCc1c(C)sc(NC(=O)C2c3ccccc3Oc3ccccc32)c1C(=O)OC(C)C | inactive |
| Cc1ccc(-c2csc(NC3OC(=O)c4ccccc43)n2)cc1 (stereo not given) | 28.2 µM (active) |
| O=C(NCc1ccco1)c1ccc(Cn2c(=O)c3sccc3n(Cc3ccc(F)cc3)c2=O)cc1 | inactive |
| COc1ccccc1CN1CCC(CNC(=O)c2cnn(-c3ccccc3Cl)c2C2CCN(C(=O)OC(C)(C)C)CC2)CC1 | inactive |
| Cc1c(C(=O)Nc2cccc(Cl)c2)oc2ccc(S(=O)(=O)N3CCOCC3)cc12 | inactive |
| CCOc1cccc(C(=O)Nc2nnc(S(=O)(=O)N(C)c3ccc(C)cc3)s2)c1 | inactive |
| CCCOc1ccc(C(=O)Nc2ccc3oc(-c4cccc(Cl)c4Cl)nc3c2)cc1 | inactive |
| CCCCn1c(=O)c2oc3ccccc3c2n(CC(=O)Nc2ccccc2OC)c1=O | inactive |
| CC(=O)c1nn(-c2ccc(OC(F)(F)F)cc2)nc1Nc1ccccc1 | inactive |
| CCC(Sc1nc2n[nH]c(C)c2c(=N)n1-c1ccccc1Cl)C(=O)N(CC)CC (stereo not given) | inactive |
| Cc1nc(-c2ccc(Cl)cc2)sc1C(=O)CBr | 39.8 µM (active) |
| Cc1cccc(CSc2nc3ccncc3n2CC(=O)N(C)C2CCCCC2)c1 | inactive |
| O=C(NCC1COc2ccccc2O1)C1(c2ccccc2)CCCC1 (stereo not given) | inactive |
| CC(C)N(C)C(=O)CCc1nnc(CCc2c[nH]c3ccccc23)o1 | inactive |
| Cc1ccc(-n2c(SCC(=O)c3ccccc3)nc3c([nH]c4ccccc43)c2=O)cc1 | inactive |
| CCOc1ccc(CNC(=O)c2cc(=O)[nH]c3ccc(S(=O)(=O)N4CCCCC4)cc23)cc1 | inactive |
| Cc1nc2nc(SCC(=O)NCc3ccco3)nn2c(C)c1Cc1ccccc1 | 20 µM (active) |
| COc1ccccc1NC(=O)CSC1=Nc2ccccc2C2=NC(CC(=O)NCc3cccs3)C(=O)N12 (stereo not given) | inactive |
| COc1ccc(-c2c3c(=O)n(C)c(=O)n(C)c3c3c(C)nc4ccccc4n23)cc1 | inactive |

| Structure (SMILES) | Potency |
| --- | --- |
| COc1ccc(CNC(=O)c2cc3c(s2)-c2ccccc2OC3)cc1 | inactive |
| CCn1c(C)c(C)c2cc(C(=O)NCCc3cc(OC)ccc3OC)ccc21 | inactive |
| Cc1ccc(Cn2c(CCCNC(=O)C3CCCCC3)nc3ccccc32)cc1 | inactive |
| CCCCNC(=O)c1ccc2c(c1)NC(=O)C(C(C)C)N2 (stereo not given) | inactive |
| COc1cc(OC)cc(-c2nc3nc(C)c(CCC(=O)Nc4ccccc4)c(C)n3n2)c1 | inactive |
| COc1ccc2c(c1)c(=O)c(C(=O)c1ccccc1)cn2CC(=O)Nc1ccc2c(c1)OCCO2 | inactive |
| O=C(CCS(=O)(=O)c1ccccc1)N(Cc1cccnc1)c1nc2c(F)cccc2s1 | 0.562 µM (active) |
| CCN(CC)S(=O)(=O)c1ccc2c(c1)c(=O)c(C(=O)N1CCN(c3cccc(Cl)c3)CC1)cn2C | inactive |
| CCOC(=O)Nc1sc(C(=O)N(C)C)c(C)c1C(=O)OCC | inactive |
| CC(Sc1oc(-c2ccco2)nc1S(=O)(=O)c1ccc(Br)cc1)c1ccccc1 (stereo not given) | inactive |
| Cc1cccc(N(CC(=O)N2CCOCC2)S(C)(=O)=O)c1 | inactive |
| COc1ccc(-c2nc(CS(=O)CC(=O)NCc3ccccn3)c(C)o2)cc1 (stereo not given) | 17.8 µM (active) |
| COc1ccc(-c2nc3c4ccccc4n(CC(=O)Nc4ccc(C(C)=O)cc4)c(=O)n3n2)cc1 | inactive |
| O=C(/C=C/Sc1ncn[nH]1)c1ccc(Cl)cc1 | 0.794 µM (active) |
| Cc1ccc(F)cc1S(=O)(=O)N1CCC(c2nc3ccccc3s2)CC1 | inactive |
| CSc1nnc(NC(=O)c2nc(S(=O)(=O)Cc3ccc(C)cc3)ncc2Cl)s1 | 3.16 µM (active) |
| N=C1C(c2nc3ccccc3[nH]2)=C(O)CN1NC(=O)c1c[nH]c2ccccc12 | inactive |
| O=C(NCCc1ccc(Cl)cc1)c1ccc2nc(CCc3ccccc3)oc2c1 | inactive |
| COC(=O)c1cccc(N2C(=O)C3C4C=CC(CC4)C3C2=O)c1 (stereo not given) | inactive |
| CC1=C(C/C=C(\C)CCCC(C)CCCC(C)CCCC(C)C)C(=O)c2ccccc2C1=O (stereo not given) | 28.2 µM (active) |
